According to PubChem BioAssay AID686959 (The Scripps Research Institute Molecular Screening Center, 2013):
The source made the active and inactive calls. Cut-off not given; nearly all actives show IC50 up to about 8.1 µM.

Assay: small molecules binding CAG repeat RNA – biochemical, fluorescence, dose response (AID 686959)
Conditions: r(CAG) RNA repeat binding

IC50, active:
CC(C)c1ccc(C2c3[nH]c4ccccc4c3C[C@H]3C(=O)N(c4ccccc4C(=O)N4CCC[C@H]4C(=O)O)C(=O)N23)cc1 (stereo not given in full) 3.35 µM, COc1ccc(Cn2c(O)c(/C=N/NC(=O)c3cccnc3)c3ccccc3c2=O)cc1 3.07 µM, CCOC(=O)C1=C(C)NC(SCc2cc(=O)[nH][nH]2)=C(C#N)C1c1cccs1 (stereo not given) 7.4 µM, O=c1[nH]n2c(=O)c3c([nH]c2c1N=Nc1cccc(Cl)c1)CCC3 2.33 µM, COc1ccc2nc(N3C(=O)C(O)=C(C(=O)c4ccco4)C3c3ccc(OC)c(OC)c3)sc2c1 (stereo not given) 2.04 µM, Cc1ccc2c(c1)c(N=Nc1cccc(C(=O)O)c1)c(O)n2C 5.07 µM, Cc1ccc2nc(N3C(=O)C(O)=C(C(=O)c4ccco4)C3c3ccc(C)o3)sc2c1 (stereo not given) 0.624 µM, Cc1cc(N2C(=O)C(O)=C(C(=O)c3cc4ccccc4o3)C2c2cccc(Cl)c2)no1 (stereo not given) 1.19 µM, CCc1nnc(NS(=O)(=O)c2ccc(N/C=C/C(=O)c3ccc(C)cc3)cc2)s1 1.9 µM, COc1cc(/C=C2\C(=O)N(c3ccc(NC(C)=O)cc3)N=C2c2ccccc2)ccc1O 2.9 µM, N/C(=N\N=C\c1cccs1)SC1CC(=O)N(c2ccc(Br)cc2)C1=O (stereo not given) 8.27 µM, CC1=C(C#N)c2nc(N)c(C#N)c(C)c2/C1=C\c1ccc(-c2ccccc2C(=O)O)o1 2.57 µM, C/C(=N\N=C(/N)SC1CC(=O)N(c2cccc(Cl)c2)C1=O)c1cccs1 (stereo not given) 5.19 µM, CC(C)c1ccc(C2c3[nH]c4ccccc4c3C[C@H]3C(=O)N(c4ccccc4C(=O)N4CCC[C@@H]4C(=O)O)C(=O)N23)cc1 (stereo not given in full) 2.84 µM, O=C(O)CCCCCn1c(O)c(C=C2N=c3ccccc3=N2)sc1=S 3.87 µM
